In PubChem BioAssay AID485346 (Sanford-Burnham Center for Chemical Genomics, 2010) one finds inhibition data, which are given here for 62 compounds.

Screen size: about 330,000 compounds; about 10,000 (3%) were called active. Shown is part of a subset that was picked to be rich in actives. Unmarked numbers belong to inactive results.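 The calls were made as follows: active = inhibition of at least 50% at 8 µM in the primary screen; inactive = the rest.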

In this test the target is Protein Mdm4 (Homo sapiens) + E3 ubiquitin-protein ligase Mdm2 (Homo sapiens) (UniProt O15151+Q00987). The test is described as follows: inhibitors of human Mdm2-MdmX association, primary screen, cell-based, luminescence, split luciferase, SaOS-2, uHTS (AID 485346). To be noted: SaOS-2 split-luciferase Mdm2/MdmX complementation, at 8 µM, stronger effect = higher value.
Sequence of Protein Mdm4 (Homo sapiens) + E3 ubiquitin-protein ligase Mdm2 (Homo sapiens) (O15151 whole entry, looked up): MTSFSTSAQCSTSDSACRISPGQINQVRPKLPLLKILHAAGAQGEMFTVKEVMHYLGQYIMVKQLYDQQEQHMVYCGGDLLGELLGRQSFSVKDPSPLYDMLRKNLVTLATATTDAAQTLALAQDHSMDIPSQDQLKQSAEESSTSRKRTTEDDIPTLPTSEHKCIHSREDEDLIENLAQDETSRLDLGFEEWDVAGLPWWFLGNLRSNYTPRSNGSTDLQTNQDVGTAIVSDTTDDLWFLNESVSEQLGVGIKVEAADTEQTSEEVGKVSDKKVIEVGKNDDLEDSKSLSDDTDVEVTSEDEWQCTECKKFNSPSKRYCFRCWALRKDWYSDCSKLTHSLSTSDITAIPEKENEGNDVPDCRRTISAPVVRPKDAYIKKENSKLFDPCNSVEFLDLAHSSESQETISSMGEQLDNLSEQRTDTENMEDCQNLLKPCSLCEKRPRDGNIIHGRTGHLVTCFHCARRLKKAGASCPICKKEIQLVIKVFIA
Sequence of Protein Mdm4 (Homo sapiens) + E3 ubiquitin-protein ligase Mdm2 (Homo sapiens) (Q00987 whole entry, looked up): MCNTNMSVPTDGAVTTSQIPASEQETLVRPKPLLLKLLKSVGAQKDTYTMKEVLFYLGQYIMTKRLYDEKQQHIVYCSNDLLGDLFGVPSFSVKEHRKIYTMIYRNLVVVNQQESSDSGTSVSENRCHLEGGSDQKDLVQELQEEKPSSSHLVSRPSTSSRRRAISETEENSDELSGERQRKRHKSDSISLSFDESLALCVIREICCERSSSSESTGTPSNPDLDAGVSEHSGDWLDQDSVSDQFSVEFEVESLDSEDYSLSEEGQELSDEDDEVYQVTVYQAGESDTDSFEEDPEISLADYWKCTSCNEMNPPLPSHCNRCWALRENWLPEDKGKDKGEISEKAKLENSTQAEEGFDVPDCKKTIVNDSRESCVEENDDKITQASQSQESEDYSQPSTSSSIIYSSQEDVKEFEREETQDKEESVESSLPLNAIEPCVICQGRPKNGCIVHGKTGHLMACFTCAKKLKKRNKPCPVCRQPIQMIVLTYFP
As for `O=C(NCc1ccccc1Cl)C(=O)NCC1CCCN1S(=O)(=O)c1cccs1` (configuration not stated), the inhibition is 2.29%.

In the case of `CC1O[C@H](OC2C(COC3OC(CO)C(O)[C@H](O)C3O)OC(OC3CC[C@]4(C)C(CC[C@@]5(C)[C@@H]4C=C[C@]46OC[C@@]7(CCC(C)(C)C[C@H]74)C(O)C[C@@]56C)C3(C)C)C(O)C2O)C(O)C(O)C1O` (some centres not stated), the inhibition was -4.59%.

Consider `CC(Sc1nnc(CNC(=O)c2ccccc2F)n1C)C(=O)Nc1nccs1` (configuration not stated), for which the inhibition is -5.88%.

As to `COc1cc(OC)c(/C=N/NC(=O)c2ccc([N+](=O)[O-])cc2)cc1Br`, the inhibition was 46.6%.

For the compound `Cc1nnc(NCCO)c2ccccc12`, the inhibition was -14%.

Take `Clc1ccc(-c2nc3ccccn3c2CN2CCSCC2)cc1`: the inhibition is 15.3%.

Regarding `O=C(c1ccc(Cl)cc1)N1N=C(c2ccccn2)CC1(O)C(F)(F)F` (configuration not stated), the inhibition was 53% (active).

For `CC(C)=CC(=O)Nc1nnc(-c2ccc(F)cc2)s1`, the inhibition was 80% (active).

Take `O=c1[nH]cccc1-c1nc2ccccc2n1Cc1ccc(Cl)cc1`: the inhibition was -9.95%.

For the compound `CCOC(=O)c1c(-c2cccc(C)c2)csc1NC(=O)c1c(-c2ccccc2)noc1C`, the inhibition was 94.3% (active).

For `Cc1ccc(S(=O)(=O)N(C)CC(=O)NCCc2c[nH]c3ccccc23)cc1`, the inhibition is 6.29%.

For the compound `CCCC(CNC(=O)COC(=O)C1=NNC(=O)CC1)c1ccc(Cl)cc1Cl` (configuration not stated), the inhibition is -11.5%.

With `Cc1cccc(C(=O)Nc2ccccc2-c2nnn(CC(=O)Nc3ccc4c(c3)OCCO4)n2)c1`, the inhibition was 15.2%.

Regarding `CC(=O)NC(Cc1ccc(F)c(F)c1)C(=O)NC1CCN(c2nnnn2-c2ccccc2)CC1` (configuration not stated), the inhibition was 6.6%.

Turning to `OCC1(Cc2ccccc2C(F)(F)F)CCN(Cc2cccc3cnccc23)CC1`, the inhibition is -16.9%.

For `CCOc1cc(-c2nc3cc(C)ccn3c2NCC2CCCO2)ccc1O` (configuration not stated), the inhibition was 22.2%.

For `CC(C)C[C@@H](CO)N1CCN(Cc2ccc(O)cc2)CCC1=O`, the inhibition is -30.6%.

Consider `COc1ccc(OC)c(NC(=O)c2ccc3c(c2)CCN3S(C)(=O)=O)c1`, for which the inhibition is 15.2%.

Regarding `Cc1cccc(N2C(=O)N3[C@H](c4ccc(F)cc4)[C@@H]4C(=O)N(C5CCCCC5)C(=O)[C@@H]4[C@]3(Cc3ccccc3)C2=O)c1`, the inhibition was 18.2%.

Take `O=C(Nc1cccc(O)c1)c1ccc(C(=O)c2ccccc2)o1`: the inhibition is -23.5%.

On to `Cc1ccc(CN2CC(C(=O)N3CCN(S(=O)(=O)c4ccccc4)CC3)CC2=O)cc1` (configuration not stated), for which the inhibition is -7.06%.

For the compound `Cc1ccc(NC(=O)Nc2ccccc2)c(Br)c1`, the inhibition was -41.3%.

Take `COc1ccc(CN2C(=O)CC(Cc3ccc(C)cc3)C2=O)cc1OC` (configuration not stated): the inhibition is 5.73%.

As for `Cc1ccc(CNC(=O)CCCNC(=O)c2ccc(Cl)cc2)n1C`, the inhibition is 22.5%.

`Cc1cccc(Nc2nc(NCCO)nc(N3CCCC3)n2)c1`: the inhibition is -22.4%.

For `O=C(Nc1ccc2c(c1)OCCO2)C1CCCN(c2ncccn2)C1` (configuration not stated), the inhibition is -64.3%.

As to `O=C(CC1CCCCC1)NCc1ccc(F)cc1`, the inhibition is -13.5%.

Consider `Cc1cc2oc(C(=O)Nc3c(C)n(C)n(-c4ccccc4)c3=O)c(C)c2cc1Cl`, for which the inhibition is 23.4%.

`CCC(C)c1ccccc1NC(=O)CN(C)CC(=O)Nc1ccccc1SC` (configuration not stated): the inhibition was 9.56%.

For `Cc1ccc(N(NC(=O)C(C)(C)O)C(=O)c2ccccc2)cc1C`, the inhibition is -3.58%.

Take `Cc1cc(C)n2nc(C(=O)OCC(=O)N(C)CC(=O)Nc3ccc(F)cc3)nc2n1`: the inhibition was -1.93%.

For the compound `O=C(Nc1ccccc1Cl)/C(Cl)=C(\Cl)S(=O)c1ccccc1` (configuration not stated), the inhibition is 93.6% (active).

`Cc1cccn2c(=O)c3cc(C(=O)NCCN4CCOCC4)c(=N)n(Cc4cccnc4)c3nc12`: the inhibition is 52.7% (active).

For `Cc1cccc([C@@H]2[C@@H]3C(=O)N(Cc4ccccc4)C(=O)[C@@H]3[C@]3(C)C(=O)N(c4ccc(Br)cc4)C(=O)N23)c1`, the inhibition was 53.1% (active).

On to `CC(=O)c1ccc(S(=O)(=O)N2CCN(c3nc4c(C)c(C)ccc4cc3C#N)CC2)cc1`, for which the inhibition was 32.9%.

On to `COC(=O)c1ccc(NC(=O)c2cc(Cl)ccc2OC)cc1`, for which the inhibition is 92.4% (active).

As for `Cc1cccc(-[n+]2c(-c3cccc(Br)c3)[nH]c3nc4ccccc4nc32)c1`, the inhibition was 42.8%.

As to `CC(C)NC(=O)c1ccccc1S(=O)c1ccccc1C#N` (configuration not stated), the inhibition is -7.43%.

On to `CC1CN(C(=O)CCC(=O)NCc2cccnc2)c2ccccc2O1` (configuration not stated), for which the inhibition was -8.45%.

`Cc1ccc(CNC(=O)[C@@H](NC(=O)Cc2ccccc2)C(C)C)cc1`: the inhibition was 33.2%.

With `Nc1nnnn1CC(=O)N/N=C/c1ccc(-c2cccc(Cl)c2)o1`, the inhibition is 0.676%.

In the case of `CN(C)c1ccc2c(=O)[nH][nH]c(=O)c2c1`, the inhibition is 4.05%.

Consider `OCC1(CCOc2ccccc2)CCN(Cc2cn[nH]c2-c2ccccc2)CC1`, for which the inhibition was 12.6%.

For `COc1ccc(C2c3c(C)nn(-c4ccccc4)c3NC(=O)N2c2ccccc2)cc1` (configuration not stated), the inhibition is 9.76%.

For the compound `CC1CN(C(=O)CCC(=O)NCCCN2CCC(Cc3ccccc3)CC2)c2cc(Cl)ccc2O1` (configuration not stated), the inhibition is 90.6% (active).

For `COc1ccc(C2CC(c3ccccc3)=NN2C(=O)c2ccc(Cl)c([N+](=O)[O-])c2)cc1` (configuration not stated), the inhibition was 88.8% (active).

In the case of `CCOC(=O)C1CCN(Cc2c(C(=O)N3CCOCC3)nc3c(C)cccn23)CC1`, the inhibition was 15.2%.

In the case of `CC(=O)N/C(=C\c1ccccc1)C(=O)OC(C)C(=O)N(C)c1ccccc1` (configuration not stated), the inhibition is 19.3%.

On to `Cc1cc(C)c2nc(-c3cccnc3)cc(C(=O)Nc3ccc(S(=O)(=O)Nc4onc(C)c4C)cc3)c2c1`, for which the inhibition was -28.5%.

`COc1ccc(CNC(=O)COC(=O)c2c(C)nn(-c3ccccc3)c2C)cc1OC`: the inhibition is -1.13%.

Turning to `CN(C)CCCNC(=O)/C=C/c1ccc(OCc2c(F)cccc2Cl)cc1`, the inhibition is 41.4%.

With `COc1cccc(CNC(=O)CN2C(=O)NC(Cc3ccccc3)(c3ccccc3)C2=O)c1` (configuration not stated), the inhibition was -11%.

In the case of `FC(F)(F)c1nnc2ccc(N3CCN(c4ccccc4)CC3)nn12`, the inhibition is 26.8%.

Regarding `CCN(CC)CCC(c1ccc2c(c1)OCO2)c1c(OC)cc(OC)c2c(-c3ccccc3)cc(=O)oc12` (configuration not stated), the inhibition was 76.1% (active).

For `COc1cc(NS(=O)(=O)c2ccc(NC(=O)c3ccc(S(=O)(=O)N4CCCCC4)cc3)cc2)ncn1`, the inhibition is 13.5%.

As to `Cc1ccc(C)c(N2CCN(C(=O)CCCCCn3c(=S)[nH]c4ccc(N5CCOCC5)cc4c3=O)CC2)c1`, the inhibition was 85.6% (active).

For `CCCCn1c(N)c(N(CC)C(=O)/C=C/c2ccco2)c(=O)[nH]c1=O`, the inhibition is 15.3%.

On to `O=C(CCc1ccccc1)Nc1ccc(NC(=O)C2CCCCC2)nc1`, for which the inhibition was 11%.

For the compound `COCC1CCCN(C(=O)c2ccc3oc(C(C)C)nc3c2)C1` (configuration not stated), the inhibition was 28.6%.

For the compound `Oc1c(CN2CCCC2)cc(COCc2ccccc2)c2cccnc12`, the inhibition was 75.7% (active).

For `O=C(CN1CCCCCC1)NCCN1C(=O)S/C(=C\c2ccccc2Cl)C1=O`, the inhibition was 3.22%.

For `CN1CCN(C2Cc3ccc(Cl)cc3Sc3ccc(F)cc32)CC1` (configuration not stated), the inhibition is 54.3% (active).
